CYP2C19 activ: cytochrome P450 2C19 (human) activation | AID 1025 | recombinant CYP2C19, luciferin-H EGE luminescence; active compounds read high; 0 = fully inhibited enzyme, 1 = untreated enzyme | P33261 | 96,000 tested, under 10 active | activation factor at 5 µM;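 active means activation factor of at least 2 at 5 µM in the primary screen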
Measles CPE: protection of cells from measles virus; Measles virus-infected cells, CPE protection, absorbance; protection (pct of control), % at 4 µM; 140,000 tested, 1.5% active; in the data active means protection mostly above about 24%, no sharp cut-off; inactive means mostly below about 26%
CYP2C9 inh: blocks human cytochrome P450 2C9; inhibition, % at 5 µM; P11712; CYP2C9 Supersomes, luciferin-H conversion, luminescence; 96,000 tested, 20% active;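 active means blocking of liver enzyme CYP2C9 beyond about 50% at 5 µM, limit read from the data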
Target sequence (P11712 whole entry, looked up): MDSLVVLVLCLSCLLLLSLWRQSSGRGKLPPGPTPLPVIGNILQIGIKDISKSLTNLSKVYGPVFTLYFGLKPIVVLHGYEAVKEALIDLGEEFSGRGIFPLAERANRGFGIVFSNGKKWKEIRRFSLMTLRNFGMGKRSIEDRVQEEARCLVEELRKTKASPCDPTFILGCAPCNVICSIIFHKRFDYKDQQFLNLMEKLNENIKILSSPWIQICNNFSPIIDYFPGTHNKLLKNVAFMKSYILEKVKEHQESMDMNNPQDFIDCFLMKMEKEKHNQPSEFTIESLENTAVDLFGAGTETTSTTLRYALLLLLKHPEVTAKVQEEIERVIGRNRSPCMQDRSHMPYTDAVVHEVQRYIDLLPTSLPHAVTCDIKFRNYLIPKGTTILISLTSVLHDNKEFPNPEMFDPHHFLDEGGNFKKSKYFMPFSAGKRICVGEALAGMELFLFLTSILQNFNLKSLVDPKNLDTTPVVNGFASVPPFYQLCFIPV
CYP2C19 inh: human CYP2C19 inhibition | inhibition, % at 5 µM | 96,000 tested, 21% active | CYP2C19 Supersomes, luciferin-H EGE luminescence, 30 min | P33261 | AID 778;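 active means CYP2C19 inhibition above a set limit at 5 µM in the primary screen, cut at about 50% in these data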
CYP2C9 act: CYP2C9 (human) activation; recombinant CYP2C9, luciferin-H conversion, luminescence; active compounds read high; factor 1 = untreated enzyme, 0 = blocked; activation factor at 5 µM; 96,000 tested, 1.4% active;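 active means activation factor of 2 or more for CYP2C9 at a 5 µM dose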
Each line names hits and unclear results; the compound was inactive in the other large screens. The list is not random: actives were taken first. Their share in the collection is about 22%.

Cn1c[n+](C)cc1-c1ccc(/C(N)=N/O)cc1	none (no result: CYP2C19 activ, CYP2C9 inh, CYP2C19 inh, CYP2C9 act)
CC(=O)Nc1ccc2c(c1)c1ccccc1n2C(C)=O	none (no result: CYP2C19 activ, CYP2C9 inh, CYP2C19 inh, CYP2C9 act)
CCOc1ccc(S(=O)(=O)NCCC(=O)OCN2C(=O)c3ccccc3C2=O)cc1	CYP2C19 inh 70
CC(=O)C1=C(C)OC(N)=C(C#N)C1c1ccncc1 (centres undefined)	none
CCOC(=O)Cn1c(=O)c2c(nc(N3CCCCC3)n2C)n(C)c1=O	CYP2C9 inh 55
COc1ccccc1OCc1nnc(SCC(=O)Nc2ccc(C)cc2)n1C	CYP2C9 act 2
COC(=O)c1sc(NC(=O)c2cc3c(s2)CCCC3)nc1C	none
Cc1nn(-c2ccccc2)c(Cl)c1/C=N/Nc1ccc(S(=O)(=O)Nc2ccccc2C(=O)O)cc1[N+](=O)[O-]	CYP2C9 inh 69.1
CCC(C)NS(=O)(=O)c1ccc(NC(C)=O)cc1 (centres undefined)	none (no result: CYP2C19 activ, CYP2C9 inh, CYP2C19 inh, CYP2C9 act)
CCOC(=O)c1[nH]c(C)c(/C=N/O)c1C	none
O=C(NNC1=C(C(=O)C(F)(F)F)CCC1)c1ccc(Cl)cc1	CYP2C9 inh 50
C#CCOC(=O)CCCNc1ccc([N+](=O)[O-])cc1[N+](=O)[O-]	CYP2C9 inh 58, CYP2C19 inh 62
Cc1ccc(S(=O)(=O)N(C)c2ccc(OCC(=O)OCc3c(C)noc3C)cc2)cc1	CYP2C9 inh 75, CYP2C19 inh 79
CCn1c(=O)c(C(=O)NCc2ccccn2)c(O)c2ccccc21	none
CC1(C)N(OCc2ccccc2)C(=O)C(=O)N(OCc2ccccc2)C1(C)C	none
Cc1nc2ccccc2c(=O)n1/N=C/c1cn(-c2ccccc2)nc1-c1cccs1	CYP2C9 inh 98.1, CYP2C19 inh 80.0
C=CCNc1ncnc2c1cnn2-c1ccc(Cl)cc1	none
COc1cccc(NC(=O)COC(=O)c2cccnc2)c1	CYP2C19 inh 66.6
Cc1cc2cc(CN(Cc3ccc4c(c3)OCO4)C(=O)c3cnccn3)c3nnnn3c2cc1C	CYP2C9 inh 63.2, CYP2C19 inh 60.6
COc1ccc(-c2cc(-c3ccc(C)cc3)nc(SCc3nnc(-c4ccccc4)o3)c2C#N)cc1OC	none (no result: CYP2C19 activ, CYP2C9 inh, CYP2C19 inh, CYP2C9 act)
COc1ccc(-n2c(C)cc(C)c(C(C)=O)c2=S)cc1	none (no result: CYP2C19 activ, CYP2C9 inh, CYP2C19 inh, CYP2C9 act)
CCOC(=O)c1ccc(COC(=O)c2ccc3c(c2)-c2ccccc2C3=O)cc1	none
Cc1ccc2oc(C(=O)NCc3ccc4c(c3)OCO4)c(C)c2c1	none
COc1cccc(NC(=O)CN2CCC(C)CC2)c1	CYP2C9 inh 54, CYP2C19 inh 90
COc1ccc(C(c2nnnn2Cc2ccccc2)N2CCN(c3nc4ccccc4s3)CC2)cc1 (centres undefined)	CYP2C9 inh 63, CYP2C19 inh 54
O=C(CN1CCN(c2ccc(F)cc2)CC1)Nc1ccc(F)c(F)c1	none
Cc1ccc2cc(CCNC(=O)c3ccc4c(c3)OCO4)c(=O)[nH]c2c1C	CYP2C9 inh 60
Cc1ccc(N(CCCCN2C(=O)c3ccccc3C2=O)C(=O)c2cccc([N+](=O)[O-])c2)cc1	CYP2C9 inh 61.0, CYP2C19 inh 64.3
COc1cccc(NS(=O)(=O)c2ccc3c(c2)CCCN3C(C)=O)c1	CYP2C9 inh 56, CYP2C19 inh 96
COc1cccc(CC(=O)Nn2c(C)nc3ccccc3c2=O)c1	CYP2C9 inh 87
Cc1cccc(N(CC(=O)Nc2ccccc2F)S(C)(=O)=O)c1	CYP2C9 inh 69, CYP2C19 inh 92
C=CCNC(=O)c1ccccc1NS(=O)(=O)c1ccc(SC)cc1	CYP2C19 inh 97.3
CCOC(=O)Cc1csc(SCc2nc3ccccc3c(=O)[nH]2)n1	CYP2C9 inh 73.0
Cc1cc(C)c2[nH]c(=O)c(CN(Cc3ccc4c(c3)OCO4)Cc3nnnn3C3CCCC3)cc2c1	CYP2C9 inh 91, CYP2C19 inh 84
COc1ccc(C(=O)OCCNC(=O)c2ccncc2)cc1OC	none (no result: CYP2C19 activ, CYP2C9 inh, CYP2C19 inh, CYP2C9 act)
CCCCNc1ncnc2c1cnn2-c1ccccc1	CYP2C9 inh 99, CYP2C19 inh 89
CC(NC(=O)OCc1ccccc1)C(=O)Oc1cc2oc(=O)cc(-c3ccccc3)c2cc1Cl (centres undefined)	Measles CPE 28.9 (no result: CYP2C19 activ, CYP2C9 inh, CYP2C19 inh, CYP2C9 act)
Cc1cc2ncn(C(=O)c3c(-c4c(Cl)cccc4Cl)noc3C)c2cc1C	CYP2C9 inh 68.7, CYP2C19 inh 72.1
CCOC(=O)CCSc1nc2c(c(C(F)(F)F)c1C#N)CCC2	CYP2C9 inh 67.2, CYP2C19 inh 77.6
ON1C2CCCCC2N(O)C1c1c(F)c(F)c(F)c(F)c1F (centres undefined)	none
O=C(c1ccc(Br)o1)N1CCN(Cc2ccc3c(c2)OCO3)CC1	CYP2C9 inh 62, CYP2C19 inh 90
CCc1nn(CC(=O)N2CCN(Cc3ccc4c(c3)OCO4)CC2)c(=O)c2cc3occc3n12	none (no result: CYP2C19 activ, CYP2C9 inh, CYP2C19 inh, CYP2C9 act)
C=CCn1c(SCCCc2ccccc2)nc2c1c(=O)[nH]c(=O)n2C	CYP2C9 inh 63.4, CYP2C19 inh 75.5
CC(C)NC(=O)CN(Cc1ccccc1)S(=O)(=O)c1ccccc1	none
Cn1c(CN2CCCC2)nc2cc(NC(=O)c3cccs3)ccc21	none (no result: CYP2C19 activ, CYP2C9 inh, CYP2C19 inh, CYP2C9 act)
COc1cc(/C=N/n2c(SC)nnc(C(C)(C)C)c2=O)ccc1O	none
COc1ccc(-c2nnc3ccc(SC)nn23)cc1	none
CCOC(=O)C1=C(C)NC2=C(C(=O)CCC2)C1c1cc(OC)ccc1OC (centres undefined)	CYP2C9 inh 88, CYP2C19 inh 79
CCCCN(CC)c1nc(N)c(C#N)c(CC#N)c1C#N	CYP2C9 inh 85, CYP2C19 inh 64
Cc1ccc(NC(=O)CSc2nn(-c3ccccc3)c(=S)s2)cc1S(=O)(=O)N(C)C	none (no result: CYP2C19 activ, CYP2C9 inh, CYP2C19 inh, CYP2C9 act)
CCN(CC)CCCN1C(=O)C(=O)/C(=C(/O)c2ccc3c(c2)CC(C)O3)C1c1cccnc1 (centres undefined)	none (no result: Measles CPE)
Cc1cccc(-n2ncc3c(N4CCCC4)ncnc32)c1	none (no result: CYP2C19 activ, CYP2C9 inh, CYP2C19 inh, CYP2C9 act)
CCOC(=O)c1c(C)nn(Cc2ccccc2)c1N	none
CCOC(=O)N1CCN(C(=O)CS(=O)Cc2nc(-c3ccc(C)cc3)oc2C)CC1 (centres undefined)	none
Cc1[nH][nH]c(=O)c1C(c1ccc(-c2ccc(Cl)cc2Cl)o1)c1c(C)[nH][nH]c1=O	CYP2C19 inh 74.1
Brc1ccc(CNCc2cccs2)cc1	Measles CPE 19 (no result: CYP2C19 activ, CYP2C9 inh, CYP2C19 inh, CYP2C9 act)
Cc1cc(S(=O)(=O)N2CCN(c3ccccc3O)CC2)c(C)s1	CYP2C19 inh 71
Cc1c(NC(=O)CSc2nc3ccccc3n2C)c(=O)n(-c2ccccc2)n1C	CYP2C9 act 2.1
Cc1cccc(N(CC(=O)NC2CCCC2)C(=O)c2cc3cc4cccc(C)c4nc3s2)c1C	CYP2C9 inh 89.5
Cc1cc(C(=O)N/N=C/c2cc(Br)ccc2OC(=O)c2ccccc2)n[nH]1	CYP2C9 inh 61
CC1(C)CC(NCc2ccc3c(c2)OCO3)CCO1 (centres undefined)	none
O=S(=O)(c1ccc(F)cc1)N1CCC(O)(c2ccc3c(c2)OCO3)CC1	CYP2C19 inh 70.9
O=C(c1cccs1)N1CCN(S(=O)(=O)N2CCCCC2)CC1	none
O=[N+]([O-])c1cccc(S(=O)(=O)NCCCN2CCOCC2)c1	none (no result: CYP2C19 activ, CYP2C9 inh, CYP2C19 inh, CYP2C9 act)
O=c1c2ccccc2nc(SCc2cccc(F)c2)n1C1CCCC1	none (no result: CYP2C19 activ, CYP2C9 inh, CYP2C19 inh, CYP2C9 act)
Cc1c(NC(=O)COC(=O)c2cc(-c3ccc(-c4ccccc4)cc3)nc3ccccc23)c(=O)n(-c2ccccc2)n1C	Measles CPE 38 (no result: CYP2C19 activ, CYP2C9 inh, CYP2C19 inh, CYP2C9 act)
Cc1c(NC(=O)CSc2nnc3c4ccccc4n(CCc4ccccc4)c3n2)c(=O)n(-c2ccccc2)n1C	Measles CPE 36.6
O=C(NCCc1ccc(Cl)cc1)c1cnc2n(c1=O)CCS2	CYP2C19 inh 55 (no result: Measles CPE)
COC(=O)CNC(=O)COc1ccccc1	none
